Compound activity deposited in PubChem by National Center for Advancing Translational Sciences (NCATS).
The list is not random: actives were taken first. Their share in the collection is about 19%.
HT1080 IDH1KD tx: qHTS for induction of synthetic lethality in tumor cells producing 2HG: qHTS for the HT-1080-IDH1KD cell line | HT-1080 IDH1 knockdown viability, ATP luminescence, 48 h | Potency, µM (top dose mostly 46.1 µM), without a hit: top-dose activity, negative = toxicity, most hits filed as cytotoxic | 360,000 compounds, 2% hits | AID 686971, 2013;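 further: potency means the concentration at half of the fitted maximal effect; 0% = DMSO wells and -100% = cell-free medium wells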
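Using the IDH1-knockdown HT-1080 line run in the same batch and compound series as the NT line, viability after 48 h at 37 °C was determined by CellTiter-Glo luminescence and expressed as % activity.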
DT40 TDP1 no CPT: qHTS for Inhibitors of human tyrosyl-DNA phosphodiesterase 1 (TDP1): qHTS in cells in absence of CPT. AID 686978, 2013. DT40 Tdp1-/- hTDP1 cells, no CPT, ATP luminescence, 48 h. Potency, µM (top dose mostly 46.2 µM), inactives show at the highest dose activity change, negative = growth inhibition, usual class: inhibitors. 420,000 compounds, 15% hits; further: potency means the concentration at half of the fitted maximal effect; nearly all actives have a fitted effect of over 55% in size
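Compound effects on proliferation are scored in DT40 Tdp1-/-;hTDP1 cells in the absence of CPT. ATP levels (CellTiter-Glo luminescence) are recorded after a ≥48 hr, 37 °C incubation.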
IL1B secr inh: qHTS for Inhibitors of Inflammasome Signaling: IL-1-beta AlphaLISA Primary Screen | THP-1 LPS/ATP IL-1B secretion, AlphaLISA, 16 h; active compounds read low | activity change, % at 57.5 µM | 360,000 compounds, 4.7% hits | AID 743279, 2014; in the data active means activity change below about -50%; inconclusive means mostly about -30% to -49%
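THP-1 cells pretreated 1 hr with compounds (up to 57.5 uM final), then stimulated with LPS (250 ng/mL final) plus ATP (1.25 mM final); secreted IL-1B measured by AlphaLISA after 16 hr, decreased signal indicating inhibition.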
HT1080-NT tox: qHTS for induction of synthetic lethality in tumor cells producing 2HG: qHTS for the HT-1080-NT fibrosarcoma cell line; HT-1080-NT fibrosarcoma viability, CellTiter-Glo ATP luminescence, 48 h; Potency, µM (top dose mostly 46.1 µM), without a hit: at the top dose activity, negative = less viability, usual class: cytotoxic; 360,000 compounds, 1.6% hits;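 further: NT is the 2HG producing partner of a matched IDH1 knockdown line; potency means the concentration at half of the fitted maximal effect; 0% = DMSO-treated cells and -100% = media-only wells without cells; nearly all actives have a fitted effect of over 55% in size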
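Viability by CellTiter-Glo luminescence after 48 h compound exposure at 37C of HT-1080-NT cells (750/well, RPMI, 5% FBS). % activity scaled between DMSO wells and medium-only wells, then curve-fitted and categorized by curve class.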
TDP1 cell CPT: qHTS for Inhibitors of human tyrosyl-DNA phosphodiesterase 1 (TDP1): qHTS in cells in presence of CPT | chicken DT40 Tdp1-/-;hTDP1 cells + 20 nM CPT, ATP luminescence, 48 h | Potency, µM (highest dose often 46.2 µM), for inactives: at the highest dose activity change, negative = growth inhibition, usual class: inhibitors | 420,000 compounds, 12% hits | AID 686979, 2013; further: potency means the concentration at half of the fitted maximal effect; nearly all actives have a fitted effect of over 55% in size
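Chicken DT40 Tdp1-/- cells complemented with human TDP1, 400 cells/well, exposed to compounds plus 20 nM camptothecin for at least 48 h at 37 C; viability read as ATP content by CellTiter-Glo luminescence.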
An asterisk follows results filed as active; ? = inconclusive; . = no result given. Unless noted, the call rests on the fitted dose curve; in most records, active means well fitted curve in the direction sought with a large enough effect; inconclusive means small, poorly fitted or top-dose-only effect, or another doubt; inactive means no such curve, though single readings can be large; an effect the other way counts as inactive or inconclusive. Unless noted, on the % scale 0 is the no-effect control and ±100 the full control effect.

SMILES	HT1080 IDH1KD tx	DT40 TDP1 no CPT	IL1B secr inh	HT1080-NT tox	TDP1 cell CPT
O=C(C[C@H]1C/C=C\CC[C@H](Cc2ccc(F)cc2)C(=O)OC[C@H]2CCCN2C1=O)N[C@@H](CO)Cc1ccccc1	-4%	15µM*	2	-6%	?
CSc1cccc(NC(=O)c2cc(S(=O)(=O)N3CCc4ccccc43)cn2C)c1	-13%	26µM*	-15	-7%	15µM*
CCOC(=O)c1ccc(NC2=CC(=O)CC(c3ccco3)C2)cc1 (stereo unspecified)	-2%	?	0	-6%	-13%
COc1cc(C(C)=O)ccc1OCC(=O)N1CCc2ccccc2C1	14%	-11%	-13	20%	7%
CC(=O)Nc1ccc(S(=O)(=O)NCC(=O)OCC(=O)c2cc(C)n(-c3ccc4c(c3)OCO4)c2C)cc1	1%	8.2µM*	32	0%	-12%
CCn1nc(C)cc1C(=O)N1CCc2c([nH]c3ccccc23)C1c1cc(F)ccc1F (stereo unspecified)	23µM*	?	?	?	?
Cc1ccc(C)c(CN2CCC(CNC(=O)Nc3ccc(Cl)cc3)CC2)c1	-13%	?	-95*	-1%	21µM*
O=C(Nc1ccc(CN2CCS(=O)(=O)CC2)cc1)c1ccc(C(F)(F)F)cc1	-25%	21µM*	-20	?	?
Cc1cc(N(C)C)c(C)cc1/C=C/c1ccnc2ccccc12	.	0.56µM*	.	.	0.79µM*
COC(=O)c1c(NC(=O)c2ccccc2C(=O)O)sc2c1CCC2	-15%	-8%	5	-18%	-12%
CC1(C(=O)Nc2ccc(F)c(Cl)c2)Cc2c(-c3ccccc3)ccnc2O1 (stereo unspecified)	?	?	-11	?	?
O=C(N(c1ccccc1)c1ccccc1)N(c1ccccc1)c1ccccc1	-29%	21µM*	-23	-2%	?
Cn1c(=O)c2[nH]c(NN=Cc3cccc(Br)c3)nc2n(C)c1=O	-9%	15µM*	-20	-11%	23µM*
Cc1cc(-n2c(SCC(=O)NCCC3=CCCCC3)nc3n[nH]c(C)c3c2=N)ccc1Cl	?	8.2µM*	14	18µM*	16µM*
N/C(=N\OC(=O)c1ccc2ccccc2c1)c1ccccn1	?	?	-25	?	?
Nc1cc(=O)[nH]c(SCc2ccc(Cl)cc2Cl)n1	-6%	7.3µM*	67	-12%	8.2µM*
CCNc1nc(Cl)nc(NCc2ccccc2)n1	-5%	-16%	-5	-15%	-29%
CSc1ccccc1OCc1cc(C(=O)NCCN2CCCc3ccccc32)no1	12µM*	15µM*	-10	-24%	?
N#C/C(=C/c1cn(-c2ccccc2)nc1-c1cccc(S(=O)(=O)N2CCCC2)c1)C(=O)NCc1ccco1	-22%	12µM*	-2	1%	13µM*
Cc1ccc(N2CC(NC(=O)C3CCCCC3)CC2=O)cc1 (stereo unspecified)	.	1%	.	.	-3%
O=C1CCCC2=C1C1(CCCC1)N=C(Nc1nc3ccccc3s1)N2	12%	?	17	10%	?
CN(C(=O)COC(=O)c1cccc(S(=O)(=O)N2CCCCCC2)c1)c1ccccc1	0%	-29%	14	-1%	1%
CCn1cc(C(=O)N2CCN(c3ccc(OC)cc3)CC2)c2cc(OC)c(OC)cc2c1=O	5%	-12%	2	0%	10%
Cc1ccc(S(=O)(=O)N2CC(C(=O)O)=CC[C@H]2c2ccc(Cl)cc2)cc1	-2%	-16%	3	8%	2%
Cc1ccc(NC(=O)CS(=O)(=O)c2nc(-c3ccc(C)cc3)cn2-c2ccc(C)cc2)cc1	.	15µM*	.	.	21µM*
SMILES	HT1080 IDH1KD tx	DT40 TDP1 no CPT	IL1B secr inh	HT1080-NT tox	TDP1 cell CPT
Cc1nccn1CC(O)Cn1c2ccccc2c2ccccc21 (stereo unspecified)	-25%	?	-53*	?	?
COCCNC(=O)CN(Cc1ccccc1)S(=O)(=O)c1ccc2nc(C)sc2c1	15%	?	-10	0%	-21%
CCOc1ccc(NC(=O)CN(C)C(=O)c2cc(-c3ccco3)nc3ccccc23)cc1OCC	-5%	18µM*	-5	-20%	18µM*
Cc1ccc2c(c1)C(=O)N1[C@H]3c4cc(C)ccc4OC[C@@H]3[C@H](c3ccccc3)[C@]1(C)C(=O)N2	7.3µM*	13µM*	-53*	?	12µM*
Cc1[nH]nc2nc(SCC(=O)NCCC3=CCCCC3)n(-c3ccc(Br)cc3)c(=N)c12	?	8.2µM*	-4	21µM*	12µM*
OC1(c2cccs2)CN(c2ccccc2)C2=[N+]1CCCC2 (stereo unspecified)	3%	-4%	-87*	-8%	-1%
CCOCCCN(C)C1CCN(C(=O)c2oc3ccccc3c2NC(=O)Cc2ccc(F)cc2)CC1	-1%	-1%	-15	-28%	-21%
Cc1ccc(CNC(=O)Cn2c(=O)n(-c3ccc(C)cc3)c(=O)c3c2c2cc(C)ccc2n3C)cc1	.	-14%	.	.	-12%
O=C(CCCc1nc(-c2ccc(Cl)cc2)no1)Nc1cccnc1	?	15µM*	35	-2%	16µM*
Cc1cc(-c2ccc(S(=O)(=O)Nc3ccc(Cl)cc3C)cc2)on1	.	3.3µM*	.	.	4.6µM*
COc1ccc(C)cc1NC(=O)CSc1nc2ccccc2nc1N1CCCCC1	-18%	?	-14	-12%	?
CSc1cccc(-n2cc(-c3ccc4c(c3)OCO4)[nH]c2=O)c1	?	5.2µM*	-14	?	4.6µM*
COc1ccc(-c2nn(-c3ccccc3)cc2/C=C/C(=O)OCC(=O)Nc2ccccc2C#N)cc1	-20%	23µM*	4	-12%	7.3µM*
CCOC(=O)C1=CNS(=O)(=O)NC1c1ccccc1 (stereo unspecified)	6%	-4%	30	3%	2%
O=c1cc(CN2CCN(c3ccccc3F)CC2)c2ccccc2o1	5%	?	0	-1%	?
CCc1nnc2c(N3CCN(c4cc(Cl)ccc4C)CC3)nc3ccccc3n12	.	-13%	.	.	-5%
O=C(COC(=O)c1cccc(Cl)c1)Nc1cc(Cl)ccc1Oc1ccccc1	4%	?	-3	9%	?
CC(=O)N1CCN(c2ccc(NC(=O)C(c3ccccc3)c3ccccc3)cc2)CC1	-3%	-22%	-58*	-23%	-26%
